{"source": "the supplement of paper PMC8183993", "note": "Several values for one entry are separate records, joined by “and”; a condition that tells them apart may be missing. Equal entries are not always repeated. Structures can show the parent of a compound that is named as a salt. ± gives the standard deviation of the averaged measurements. Whole data set: some 3,200 compounds, median “nuclei count (viability) relative to DMSO” near 99, cut for the lowest 2% near 16. This is one part of a sample in which the lowest values are shown more often than they occur.", "data": [{"test_system": "U2OS", "experiment": "nuclei count (viability) relative to DMSO (% of DMSO); higher = more viable cells", "conditions": "10 µM; 24 h", "method": "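Primary image-based screen in U2OS cells: compounds at 10 uM for 24 h, then a 1 h o-propargyl-puromycin (OPP) pulse, click labelling, and high-throughput microscopy. Mean cytoplasmic OPP intensity and nuclei count were normalised to DMSO wells within each plate (DMSO = 100) and averaged over triplicate plates.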", "values": [{"smiles": "COCC[n+]1c2c(n(Cc3cnccn3)c1C)C(=O)c1ccccc1C2=O", "nuclei count": 14.1}, {"smiles": "CC(=O)NNC(=O)N1Cc2ccccc2Oc2ccc(Cl)cc21", "nuclei count": 94.3}, {"smiles": "OCc1ccc(O[C@@H]2O[C@H](CO)[C@@H](O)[C@H](O)[C@H]2O)cc1", "note": "[Gastrodin (Gastrodine)]", "nuclei count": 94.5}, {"smiles": "CSc1cccc(Nc2ncc3cc(-c4c(Cl)cccc4Cl)c(=O)n(C)c3n2)c1", "nuclei count": 72.2}, {"smiles": "CCN(CC)CCOc1ccc(Nc2ncc3cc(-c4c(Cl)cccc4Cl)c(=O)n(C)c3n2)cc1", "nuclei count": 7.54}, {"smiles": "CCN(CC)CCOc1ccc(Cc2ccccc2)cc1", "note": "[DPPE fumarate]", "nuclei count": 101}, {"smiles": "Cc1ccc(CC2(O)CCN(CCOc3ccc(O)cc3)CC2)cc1", "nuclei count": 87.3}, {"smiles": "COc1ccc(CCC(=O)c2c(O)cc(O[C@@H]3O[C@H](CO)[C@@H](O)[C@H](O)[C@H]3O[C@@H]3O[C@@H](C)[C@H](O)[C@@H](O)[C@H]3O)cc2O)cc1O", "note": "[Neohesperidin dihydrochalcone (Nhdc)]", "nuclei count": 98.7}, {"smiles": "COC(=O)[C@]12CCC(C)(C)C[C@H]1[C@H]1C(=O)C=C3[C@@]4(C)C=C(C#N)C(=O)C(C)(C)[C@@H]4CC[C@@]3(C)[C@]1(C)CC2", "note": "[Bardoxolone Methyl]", "nuclei count": 4.35}, {"smiles": "C[C@]12CC[C@@H](O)C[C@@H]1CC[C@@H]1[C@@H]2CC[C@]2(C)C=CC[C@@H]12", "note": "[3a, 5a-Androstenol]", "nuclei count": 90.5}, {"smiles": "Cc1ccc(NC(=O)c2ccc(CN3CCN(C)CC3)cc2)cc1Nc1nccc(-c2cccnc2)n1", "note": "[Imatinib (STI571)]", "nuclei count": 99.1}, {"smiles": "Cc1ccc(NC(=O)c2ccc(CN3CCN(C)CC3)cc2)cc1Nc1nccc(-c2cccnc2)n1", "note": "[Imatinib mesylate]", "nuclei count": "93.1 ± 2.5"}, {"smiles": "Cc1ccc(C(=O)Nc2ccc(CN3CCN(C)CC3)c(C(F)(F)F)c2)cc1C#Cc1cnc2[nH]ncc2c1", "note": "[GZD824 Dimesylate]", "nuclei count": 14.1}, {"smiles": "Cc1ccc(NC(=O)c2ccc(CN3CCN(C)CC3)cc2)cc1Nc1nccc(-c2cccnc2)n1", "note": "[Imatinib Mesylate]", "nuclei count": 96.8}, {"smiles": "Cc1ccc(NC(=O)c2ccc(CN3CCN(C)CC3)cc2)cc1Nc1nc(-c2cccnc2)cs1", "note": "[Masitinib (AB1010)]", "nuclei count": 90.7}, {"smiles": "Cc1ccc(C(=O)Nc2ccc(CN3CCN(C)CC3)c(C(F)(F)F)c2)cc1C#Cc1cnc2cccnn12", "nuclei count": 16.3}, {"smiles": "Cc1ccc(NC(=O)c2ccc(CN3CCN(C)CC3)cc2)cc1Nc1nccc(-c2cccnc2)n1", "note": "[Imatinib]", "nuclei count": 101}, {"smiles": "Cc1ccc(NC(=O)c2ccc(CN3CC[C@H](N(C)C)C3)c(C(F)(F)F)c2)cc1Nc1nccc(-c2cncnc2)n1", "note": "[Bafetinib (INNO-406)]", "nuclei count": 77.9}, {"smiles": "CCNC(=O)Nc1ccc(-c2nc3c(c(N4CCOC[C@@H]4C)n2)CCN(C2COC2)C3)cc1", "nuclei count": "75.4 ± 5.5"}, {"smiles": "O=C(O)[C@]1(Cc2cccc(Nc3nccs3)n2)CC[C@@H](Oc2cccc(Cl)c2F)CC1", "nuclei count": "77.7 ± 2.7"}, {"smiles": "CC(C1=C(CCN(C)C)Cc2ccccc21)c1ccccn1", "note": "(stereo in doubt) [(S)-(+)-Dimethindene maleate]", "nuclei count": 101}, {"smiles": "CCNC(=O)c1cc2c(-c3cc(OCCN4CCCC4)c(Cl)cc3Cl)nc(N)nc2s1", "nuclei count": 67}, {"smiles": "NC(=O)N1c2ccccc2CC(O)c2ccccc21", "note": "(centres undefined) [Licarbazepine]", "nuclei count": 104}, {"smiles": "CCNc1nc(Nc2cc(F)c(C(=O)N3CCOCC3)cc2OC)ncc1C(F)(F)F", "nuclei count": 96.2}, {"smiles": "COc1ccc(-n2[nH]c3c4c(ncc3c2=O)CCCCC4)cc1", "nuclei count": 99.9}, {"smiles": "O=C(O)c1cc(O)ccc1O", "note": "[Gentisic acid]", "nuclei count": 103}, {"smiles": "COc1ccc2[nH]c(-c3ccccc3)c(CCNC(C)=O)c2c1", "note": "[2-Phenylmelatonin]", "nuclei count": 84.5}, {"smiles": "N[C@@H](CSC(c1ccccc1)(c1ccccc1)c1ccccc1)C(=O)O", "note": "[S-Trityl-L-cysteine]", "nuclei count": 95}, {"smiles": "C=CC(=O)Nc1cccc(Nc2nc(Nc3ccc(OCCOC)cc3)ncc2F)c1", "nuclei count": 34.7}, {"smiles": "CS(=O)(=O)c1cccc(CNc2nc(Nc3ccc4c(c3)CCC(=O)N4)ncc2C(F)(F)F)c1", "nuclei count": "45.9 ± 3.2"}, {"smiles": "Cc1cnc(Nc2ccc(N3CCN(C)CC3)cc2)nc1Nc1cccc(S(=O)(=O)NC(C)(C)C)c1", "nuclei count": 5.44}, {"smiles": "Cc1cnc(Nc2ccc(OCCN3CCCC3)cc2)nc1Nc1cccc(S(=O)(=O)NC(C)(C)C)c1", "nuclei count": "7.48 and 5.57"}, {"smiles": "C=CCn1c(=O)c2cnc(Nc3ccc(N4CCN(C)CC4)cc3)nc2n1-c1cccc(C(C)(C)O)n1", "nuclei count": 25.1}, {"smiles": "CNC(=O)c1nn(C)c2c1C(C)(C)Cc1cnc(Nc3ccc(N4CCN(C)CC4)cc3)nc1-2", "nuclei count": "54.8 and 36.4"}, {"smiles": "Oc1cc2c(cc1O)[C@@H]1c3ccc(O)c(O)c3OC[C@]1(O)C2", "note": "[Hematoxylin (Hydroxybrazilin)]", "nuclei count": 86}, {"smiles": "Cc1nn(C)c2nc(NNC(=O)Nc3cc(Cl)nc(Cl)c3)cc(C(C)C)c12", "nuclei count": 106}, {"smiles": "COC(=O)C1=C(C)NC(C)=C([N+](=O)[O-])[C@H]1c1ccccc1C(F)(F)F", "nuclei count": 99.5}, {"smiles": "O=C(c1ccc(Cl)cc1Cl)n1nnc2ccccc21", "nuclei count": 83.2}, {"smiles": "COc1cc(OC)c(/C=C/S(=O)(=O)Cc2ccc(OC)c(NCC(=O)O)c2)c(OC)c1", "nuclei count": "16.3 ± 1.4"}]}]}
